# In PubChem BioAssay:
# Values without a mark were called inactive. No rule for the calls is given here.
# Biological target: Pantothenate synthetase (Mycobacterium tuberculosis (strain ATCC 25618 / H37Rv)) (UniProt P9WIL5)
# Test: Coupled enzyme confirmation of inhibitors against recombinant Mtb PanC (AID 375);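 also: 0% = full reaction with vehicle and 100% = no enzyme background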
# Settings: coupled enzyme assay; at 10 µM, hits give high values
# Chain of Pantothenate synthetase (Mycobacterium tuberculosis (strain ATCC 25618 / H37Rv)) (P9WIL5 whole entry, looked up): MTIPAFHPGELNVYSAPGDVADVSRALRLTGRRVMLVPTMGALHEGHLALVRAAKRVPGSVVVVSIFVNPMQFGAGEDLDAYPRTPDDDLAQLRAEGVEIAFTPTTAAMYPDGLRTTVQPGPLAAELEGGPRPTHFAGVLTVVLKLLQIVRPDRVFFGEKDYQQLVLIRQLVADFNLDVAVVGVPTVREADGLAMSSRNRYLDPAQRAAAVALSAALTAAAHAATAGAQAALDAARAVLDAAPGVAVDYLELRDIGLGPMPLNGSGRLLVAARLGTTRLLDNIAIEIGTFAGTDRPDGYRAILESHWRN
row,SMILES,inhibition [%]
1,Cc1nc(N2CCOCC2)[nH]c(=O)c1CCC(C)C,8
2,CC1CCN(S(=O)(=O)c2ccc(S(=O)(=O)NCC(=O)C(C)(C)C)cc2)CC1,2
3,c1ccc(-c2nc3cnccn3c2Nc2ccc3c(c2)OCCO3)cc1,0
4,Cc1nc2cc(NC(=O)N3c4ccccc4CC3C)ccc2o1 (configuration not stated),0
5,O=C(CSc1nnc(Cc2cc(=O)[nH]c(=O)[nH]2)n1-c1ccccc1)NCC1CCCO1 (configuration not stated),0
6,COC(=O)c1ccccc1OCC(=O)NC1CCCCC1,0
7,Cc1cc(C)n(Cc2cc(C)c(Cn3nc(C)cc3C)cc2C)n1,3
8,CCCCC(=O)Nc1nn(CCC)c2nc3ccccc3cc12,0
9,CCc1nnc(NC(=O)CSc2nc(-c3ccc(OC)cc3)ns2)s1,0
10,CCOC(=O)C1CCCN(c2cc(=O)n(Cc3ccc(F)cc3)c(=O)[nH]2)C1 (configuration not stated),2
11,CCSCCNC(=O)c1cc(-n2cnnc2)ccc1Cl,0
12,CC1(C)CC(=O)c2c(O)cc(O)cc2O1,3
13,O=C(C1CCCCC1)N1CCC(c2nc3c(nnn3Cc3c(F)cccc3Cl)c(=O)[nH]2)CC1,0
14,CCOCCCNC(=O)C1CC(=O)N(C2CCCC2)C1 (configuration not stated),2
15,CC1(C)Cc2noc(N)c2C(C)(C)N1OC(=O)c1ccco1,0
16,Cc1ccccc1NC(=O)C1CCN(c2cnccn2)CC1,0
17,CCNS(=O)(=O)c1ccc(S(=O)(=O)N(Cc2ccccn2)C2CCCCC2)cc1,1
